These results are taken from PubChem BioAssay AID2314 (National Center for Advancing Translational Sciences (NCATS), 2010).

The structures appear in SMILES notation. Screen size: about 300,000 compounds; about 37,000 (12%) were called active. This is one part of a sample in which actives are shown more often than they occur. No stated cut-off is given here; in the data, active means max response mostly above about 13% (no sharp cut-off); inactive means mostly below about 14%.

The assay can be described thus: Cycloheximide Counterscreen for Small Molecule Inhibitors of Shiga Toxin. Further: read at 38.3 µM for the half of the compounds with a filed dose; 0% is about no effect. The following applies: cell reporter, cycloheximide protein synthesis inhibition counterscreen; active compounds read high.
`COC(=O)C(C)Oc1ccc2c(c1)O/C(=C\c1cccc(Br)c1)C2=O` (stereo not given): the max response was 1.99% (inactive).
Next, `COc1ccc(CNC(=O)CCN2C(=O)c3ccccc3C2=O)cc1`: -8.4% (inactive); `Cc1cc(S(=O)(=O)N2CCOCC2)ccc1OCC(=O)Nc1cccc(C(F)(F)F)c1`: -3.96% (inactive).
The result for `CC1CCCCN1C(=O)CCS(=O)(=O)Cc1ccccc1` (stereo not given) reads -0.307% (inactive).
The result for `CCN(CC)c1ccc(/C=N/NC(=O)CNC(=O)c2cccnc2)cc1` reads -5.38% (inactive); that for `CC1CN(C(=S)SCC(=O)c2ccccc2)CC(C)O1` (stereo not given), 34.8% (active); that for `O=S(O)S(=O)(=O)O`, -2.81% (inactive).
Regarding `CCOC(=O)c1ccccc1NS(=O)(=O)c1c(C)nc2sccn2c1=O`, the max response is -3.59% (inactive).
Regarding `Cc1ccc(Cc2cnc(NC(=O)/C(C#N)=C/c3ccc(-c4cccc([N+](=O)[O-])c4)o3)s2)cc1`, the max response was -0.479% (inactive).
The result for `Cn1nccc1NS(=O)(=O)c1ccc(F)cc1` reads 162% (active); that for `OCCN1CCN(C(=S)c2ccc(-c3ccccc3)cc2)CC1`, -2.28% (inactive); that for `O=C1NC(=O)C2C1C(c1ccc([N+](=O)[O-])cc1)=NN2Cc1ccccc1` (stereo not given), -2.84% (inactive).
For `Cc1c(-c2ccccc2)n[nH]c1C(=O)N=Nc1c(O)[nH]c2ccccc12`, the max response was 8.32% (inactive).
The result for `CCNC(=O)CC1C(=O)N(c2ccc(OC)cc2)C(=S)N1CCc1ccncc1` (stereo not given) reads -6.33% (inactive).
Next, `Cc1ccc(C(=O)NCC(=O)OCc2nnc(-c3ccccc3)o2)cc1`: 23.8% (active).
For the compound `O=C(CNC(=O)c1cc2c(s1)CCC2)Nc1ccccc1Br`, the max response is 28.4% (active).
Next, `Cc1ccc(/C=N/NC(=O)CSc2ccccn2)o1`: 17.1% (inactive); `CCOc1ccc(N(CC(=O)Nc2ccccc2F)S(=O)(=O)c2c(C)[nH]c(=O)[nH]c2=O)cc1`: 9.46% (inactive); `O=C(Nc1ccc(N2CCOCC2)nc1)c1c(F)cccc1F`: 47.6% (active).
As to `COC(=O)c1c(NC(=O)c2cccs2)sc2c1CCCC2`, the max response was 9.75% (inactive).
Next, `CN(C)c1ccc(C=C2C(=O)OC3(CCCC3)OC2=O)cc1`: 0.693% (inactive).
Next, `Cc1ccccc1N1CC(C(=O)Nc2ccc3c(c2)OCO3)CC1=O` (stereo not given): 15.7% (inactive); `Cc1nn(C)cc1S(=O)(=O)N1CCN(c2ccc(F)cc2)CC1`: 11.1% (inactive).
Take `COCCCNC(=O)COc1cc(C)c(Cl)c(C)c1`: the max response was 5.62% (inactive).
The result for `CC(=O)c1cc2c(cc1NC(=O)Cn1nc(-c3ccc(F)cc3)ccc1=O)OCO2` reads 0.865% (inactive).
Consider `CCOc1ccc(/C=N/NC(=O)CSc2ccccn2)cc1O`, for which the max response was 1.88% (inactive).
In the case of `COc1ccc(C2CC(c3cccs3)=NN2c2ccc(F)cc2)cc1OC` (stereo not given), the max response is 15.3% (inactive).
Regarding `Cc1nn(Cc2ccccc2)c(C)c1NS(=O)(=O)c1ccccc1`, the max response was 5.29% (inactive).
Next, `CC1Cc2ccccc2N1C(=O)CSc1nnc(C2CC2)n1C` (stereo not given): -2.64% (inactive); `COCCCNC(=S)NCCNc1nc2cc(C)c(C)cc2cc1C#N`: 26% (inactive).
Turning to `CCCCNC(=O)CCn1nc(-c2ccc(Cl)cc2)ccc1=O`, the max response was -0.835% (inactive).
Next, `Cc1ccc(C)c(NC(=S)NNC(=S)Nc2ccc(C(C)C)cc2)c1`: 31% (active).
The result for `Cc1ccc(-c2noc(CSc3nnc(-c4ccccc4)n3C)n2)cc1` reads -0.58% (inactive); that for `COc1ccccc1-n1c(=S)[nH]c2c(sc(=S)n2-c2ccc(C)cc2C)c1=O`, 5.32% (inactive); that for `Cc1cccc(CSc2nnc(C)c(=O)n2N)c1`, -1.39% (inactive).
The result for `COc1ccc(-c2cc3ccc(OCc4nn[nH]n4)cc3oc2=O)cc1` reads 2.53% (inactive); that for `O=C(COc1cc2oc(=O)c3c(c2cc1Cl)CCC3)NCCCN1CCOCC1`, 6.01% (inactive); that for `COc1cccc(CNc2ncc(-c3ccccc3)n2C)c1`, 23.9% (active).
For the compound `O=C(NC1CCCCC1)C1CCC(CNS(=O)(=O)c2ccccc2)CC1` (stereo not given), the max response is -1.26% (inactive).
On to `CC(C)Nc1ccc(-n2nc3ccccc3[n+]2[O-])cc1`, for which the max response is 25.2% (active).
Next, `COc1ccc2[nH]c3nc(SCC(=O)NC4CC4)nnc3c2c1`: -1.61% (inactive).
The result for `Cc1coc2c1c(C)cc1oc(=O)c(CC(=O)NCC(=O)N[C@H](C(=O)O)C(C)C)c(C)c12` reads -5.82% (inactive); that for `O=C(O)C1CCN(C(=O)c2cc(F)cc3c2OCOC3)CC1`, -2.01% (inactive); that for `O=C(/C=C/NCc1ccc(F)cc1)c1ccccc1`, 53.1% (active).
Next, `CC1(c2ccc3ccccc3c2)NC(=O)NC1=O` (stereo not given): 1.06% (inactive).
Regarding `CC(=O)Nc1ccc(NC(=O)c2sc3nc4c(c(-c5ccc(C)cc5)c3c2N)CCC4)cc1`, the max response was 0.359% (inactive).
The result for `C=CCNC(=S)N/N=C/c1ccc(OCc2ccccc2)cc1` reads -1.7% (inactive); that for `Cc1cccnc1NC(=O)c1cccc(S(=O)(=O)N2CCN(c3ccc(F)cc3)CC2)c1`, -1.47% (inactive); that for `Cc1nn2c3ccccc3nc2n(C)c1=O`, -2.2% (inactive).
In the case of `COc1ccc(C(=O)NC(=S)Nc2ccc(Cl)cn2)cc1OC`, the max response is -1.11% (inactive).
Next, `COc1ccc(C2CC(c3ccc([N+](=O)[O-])cc3)=NN2C(C)=O)cc1` (stereo not given): 24.5% (active).
The result for `CN(Cc1ccccc1)C(=O)c1ccc(COc2ccccc2)cc1` reads 7.81% (inactive).
The result for `CC(=O)Nc1cccc(Nc2nc(-c3cccs3)nc3ccccc23)c1` reads 13.3% (inactive).
Turning to `Cc1cccc(N2CCN(C(=O)CCS(=O)(=O)c3ccc4c(c3)NC(=O)C(C)S4)CC2)c1C` (stereo not given), the max response was -1.44% (inactive).
The result for `NS(=O)(=O)c1cccc(NC(=O)COC(=O)/C=C/c2ccco2)c1` reads 0.371% (inactive); that for `COc1cccc(NC(=O)CCc2nnc3ccc(N4CCC(C)CC4)nn23)c1`, -5.83% (inactive).
The result for `COC(=O)c1c(-c2ccc(C)cc2)csc1N` reads 9.52% (inactive).
Consider `Fc1ccc(-c2ccc(-c3nn4c(-c5ccco5)nnc4s3)o2)cc1`, for which the max response was 12.8% (active).
The result for `CN(c1ccc(OCC(=O)O)cc1)S(=O)(=O)c1ccc2ccccc2c1` reads -2.07% (inactive).
On to `Cn1c(=O)n(C)c2cc(C(=O)Nc3ccc(Br)cc3)ccc21`, for which the max response was 5.85% (inactive).
The result for `O=C(COc1ccc(-c2ccccc2)cc1)NN=C1CCCC1` reads -1.28% (inactive).
Regarding `O=[N+]([O-])c1ccccc1SNc1ccccn1`, the max response is 0.9% (inactive).
Next, `O=C(NCc1ccccc1)C1=C[C@H](C2CC2)C[C@H](OCc2ccc(CO)cc2)O1`: -2.61% (inactive).
With `CC(C)(C)C(=O)c1cnc(Nc2ccccc2)s1`, the max response was 44.2% (active).
Turning to `Cc1cc(NC(=O)CCN2CCN(Cc3ccccc3)CC2)ccc1Br`, the max response was -0.903% (inactive).
The result for `CCCc1ccc(OCC(=O)NNC(=S)NC(=O)c2ccco2)cc1` reads -2.62% (inactive); that for `O=S(=O)(c1cnccc1N1CCN(/N=C/c2ccc(Br)cc2)CC1)N1CCCCC1`, -0.626% (inactive); that for `CN(c1cccc(NC(=O)Nc2ccc(Cl)cc2)c1)S(C)(=O)=O`, 36.6% (active).
With `CN(CC(=O)N1CCN(c2ccccc2)CC1)S(=O)(=O)c1cccs1`, the max response is 29% (active).
Regarding `COc1cccc(C(=O)N/N=C(\C)c2cccc(NC(=O)c3ccc(F)cc3)c2)c1OC`, the max response is 27.3% (active).
The result for `c1ccc2cc3[nH]c(CN4CCCCC4)nc3cc2c1` reads 31.1% (inactive).
For `COc1ccc(OCCC(=O)c2ccc(OC)cc2)cc1`, the max response is 4.64% (inactive).
The result for `CC(C)C(=O)N1CCC2(CC1)Oc1ccc(F)cc1C(=O)C21CC(c2ccccc2)=NO1` (stereo not given) reads -2.77% (inactive); that for `CC(=O)N1CCCc2cc(S(=O)(=O)N3CCCC(C(=O)N4CCN(c5cccc(Cl)c5)CC4)C3)ccc21` (stereo not given), 8.4% (inactive); that for `O=C(CC1Nc2ccccc2NC1=O)Nc1ccccc1` (stereo not given), 31% (active).
The result for `CC(C)c1ccc(C(=O)NCCCc2ccccc2)cc1` reads 46.9% (active).
The result for `CCOC(=O)CNc1nc(Cl)nc(Nc2ccc(OC)cc2OC)n1` reads -3.67% (inactive).
As for `CCNC(=S)NNC(=O)Cc1ccccc1`, the max response is -1.87% (inactive).
As for `O=S(=O)(c1ccccc1)N1CN(Cc2ccc(F)cc2)c2nc3ccccc3nc21`, the max response was 19.8% (active).
In the case of `O=c1ccc2cc(S(=O)(=O)Nc3ccccc3F)ccc2o1`, the max response is -3.48% (inactive).
Regarding `COc1cc(/C=C2\CCCc3c2nc2ccccc2c3C(=O)O)cc(Cl)c1O`, the max response is 4.53% (inactive).
Turning to `O=C(Nc1ccc(C(=O)O)cc1)/C(=C\c1ccccc1)NC(=O)c1ccc(Br)cc1`, the max response is -2.74% (inactive).
Next, `CC(=O)Nc1ccc(-c2csc(NC=C3C(=O)OC(C)(C)OC3=O)n2)cc1`: 19.8% (inactive); `CC(=O)Nc1ccc(NC(=O)CN2C(=O)COc3ccc(S(=O)(=O)N4CCCCC4)cc32)cc1`: -11.2% (inactive).
As for `O=C(Nc1cccnc1)c1noc2c1CCCCC2`, the max response is 32.5% (active).
Next, `CCNC(=O)CSc1nc(-c2ccccc2)cs1`: 44% (active); `CCn1c(=S)sc2c(=O)n(CC(=O)Nc3cccc(Br)c3)c(C)nc21`: -2.2% (inactive).
`C=CCn1c(SCC(N)=O)nnc1-c1cc2c(s1)CCC(CC)C2` (stereo not given): the max response is 29.3% (active).
Next, `COc1cc2c(cc1OC)CC1(CCCCC1)N=C2`: -2.87% (inactive); `C=CCSC(CC)(CC)C(N)=O`: -2.64% (inactive); `COc1ccc(CCNC(=O)c2nnc(CS(=O)(=O)c3ccccc3)o2)cc1OC`: -0.612% (inactive).
The result for `Cc1cccc(NC(=O)c2ccc(COc3ccccc3[N+](=O)[O-])o2)n1` reads 9.42% (inactive); that for `CCCCSc1nnc(-c2ccc(NC(=O)CC)cc2)n1C`, -3.61% (inactive); that for `O=C(NCCS(=O)(=O)c1ccc(Br)cc1)c1ccccc1Cl`, -3.1% (inactive).
The result for `O=C(NCc1ccco1)C1CCCN1S(=O)(=O)c1ccccc1C(F)(F)F` (stereo not given) reads -2.95% (inactive).
